The record followed here is PubChem BioAssay (NCATS).

Each structure is given as a SMILES string. Inconclusive results are not listed. A number with no mark means an inactive call. The call rests on the fitted dose curve; in most records, active means well fitted activation curve with a large enough effect; inconclusive means small, poorly fitted or top-dose-only effect; inactive means flat fitted curve, though single readings scatter.

Sequence of D(1A) dopamine receptor (Homo sapiens) (P21728 whole entry, looked up): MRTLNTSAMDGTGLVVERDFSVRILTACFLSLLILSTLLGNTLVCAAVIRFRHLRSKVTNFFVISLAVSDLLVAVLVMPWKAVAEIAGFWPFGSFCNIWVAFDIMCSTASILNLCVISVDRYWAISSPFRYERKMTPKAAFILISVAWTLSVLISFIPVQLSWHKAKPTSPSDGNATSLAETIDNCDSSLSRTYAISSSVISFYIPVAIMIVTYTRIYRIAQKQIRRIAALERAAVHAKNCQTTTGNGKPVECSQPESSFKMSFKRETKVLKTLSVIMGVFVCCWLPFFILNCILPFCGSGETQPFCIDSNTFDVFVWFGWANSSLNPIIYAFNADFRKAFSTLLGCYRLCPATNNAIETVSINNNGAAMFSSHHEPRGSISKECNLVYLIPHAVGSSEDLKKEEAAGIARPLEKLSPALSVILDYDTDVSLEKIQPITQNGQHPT

This assay deals with D(1A) dopamine receptor (Homo sapiens) (UniProt P21728). Put plainly: HTS Assay for Allosteric Agonists of the Human D1 Dopamine Receptor: Primary Screen for Agonists (AID 488981). Further: 0% is about no effect. Particulars: Inducible HEK293 T-REx D1 cells, calcium-flux fluorescence, 180 s kinetic; series mostly up to 41.8 µM; activation: at the top concentration. From the text:
Dopamine receptors (DARs) are involved in the etiology and/or therapy of a number of neuropsychiatric and endocrine disorders. For instance, all receptor-based antiparkinsonian drugs work via stimulating the […] DAR subtype whereas all FDA-approved antipsychotic agents are antagonists of this receptor. […] There are three different types of allosteric modulators that we are seeking, two of which will stimulate or augment receptor signaling, allosteric agonists and potentiators, while the third, allosteric antagonists, will attenuate receptor signaling. The present primary screening assay measures compound agonism by tracking calcium flux in a […], inducible Hek293 Trex D1 cell line.
Freshly passaged cells are plated in 1536 well black, clear bottom plates at a density of 4000 cells/well in 3 ul of complete media containing 1x tetracycline inducer. After an overnight incubation at 30 C in 5% CO2, cells are loaded with 2 ul of the no wash Calcium Assay Kit (ABD Bioquest) and incubated at room temperature for 30 to 90 minutes. A 10 cycle (1 second/cycle) baseline measurement is taken and then the FDSS online 1536 pintool delivers 23 nl of compound library (as well as dopamine controls) to the plate. The plate is measured for kinetically at 1 cycle/sec for 180 seconds and is considered to be the agonist portion of the assay (eg, compounds which activate a positive calcium response during this portion are flagged as potential agonists). Following the 180 second read, 1 ul of an EC20 of dopamine is delivered by an onboard pipette head. Measurements are taken kinetically for an additional 180 seconds.
For `C[N+](C)(C)CCO`, the “activation” value was -0.264%.
The value for `COc1ccccc1N1CCN(CCN2C(=O)CC3(CCCC3)CC2=O)CC1` was -1.37%; that for `COc1cccc2c1[C@@H]1CN(CCCCn3c(=O)[nH]c4c(sc5ncc(-c6ccccc6)nc54)c3=O)C[C@@H]1CO2` was -0.529%.
The value for `Nc1ncnc2n[nH]c(Nc3ccc(F)cc3)c12` was 5.61%.
Under `CN(C)c1cc2c(Nc3ccc4c(cnn4Cc4ccccc4)c3)ncnc2cn1` stands 27.7%; under `CCN(CC)CCNC(=O)c1ccc(NS(C)(=O)=O)cc1`, -0.688%.
Turning to `O=[N+]([O-])c1ccc(-c2nc(-c3ccc(F)cc3)c(-c3ccncc3)[nH]2)cc1`, the “activation” value is 1.11%.
Under `CC(C)N(CCC(=O)c1ccc2ccccc2c1)Cc1ccccc1` stands 2.43%; under `NC(N)=NCCCCN=C(N)N`, 0.211%.
`COC(=O)C1=CO[C@@H](O)[C@@H]2C(CO)=CC[C@H]12`: the “activation” value was -0.0529%.
Under `Brc1ccc([C@H]2CN3CCSC3=N2)cc1` stands 0.582%.
The value for `Cc1nn(-c2ccccc2)c(C)c1/C=N/N1CCN(Cc2ccccc2)CC1` was -1%.
The value for `O=C1NC(c2cccc([N+](=O)[O-])c2)=CCN1c1ccccc1O` was -1.06%; that for `Cn1cnc2c(NCc3ccccc3)nc(NCCO)nc21` was -0.37%; that for `O=C1NC(=O)/C(=C/c2ccc3c(c2)OC(F)(F)O3)S1` was 0.688%.
For `N[C@@H](Cn1ccc(=O)c(O)c1)C(=O)O`, the “activation” value was 0.264%.
